Bioassay records (PubChem BioAssay)
In the library only some 6.7% were active in any assay of this set; here they are far more common.
T cruzi growth-1 – blocks T. cruzi growth in NIH3T3 culture; T. cruzi beta-gal in NIH3T3, GalScreen luminescence, 90 h; inhibition, % at 8.34 µM; 77,000 compounds, 5.9% hits;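 active means mean inhibition above about 93%, with at least 55% of replicates each passing it, limit read from the data, passing the limit was not always enough; inconclusive means only one of those two conditions holds; inactive means neither condition holds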
C diff HTS – C. difficile growth inhibition. AID 1259249. Clostridium difficile clinical isolate growth, OD600, 24 h; hits give low values. growth activity, negative = inhibition, % at 16 µg/mL (by protocol). 86,000 compounds, 0.25% hits;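 active means mean growth activity at or below -80% and every replicate also at or below -80%; inconclusive means mean at or below -80% but some replicate above -80%; inactive means mean growth activity above -80%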;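 further: 0% = DMSO wells and -100% = levofloxacin 16 µg/mL wells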
Pf Dd2 growth – P. falciparum Dd2 growth inhibition; 94,000 compounds, 2.3% hits; activity change, % at 10 µM; AID 1159554; SYBR Green, 72 h; hits give low values; in the data active means activity change below about -80%; inconclusive means no clear call, values can overlap the other calls
T cruzi growth-2 – blocks T. cruzi growth in NIH3T3 host cells | inhibition, % at 8.35 µM | AID 651739 | shares compounds with T cruzi growth-1 | T. cruzi beta-gal in NIH3T3, GalScreen luminescence, 90 h | 5,600 compounds, 72% hits;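 active means mean replicate inhibition above about 95% and at least 55% of replicates individually reaching it, limit read from the data; inconclusive means only one of the two criteria is met; inactive means neither criterion is met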
T cruzi growth-3 – inhibitors of T. cruzi proliferation; shares compounds with T cruzi growth-1; T. cruzi beta-gal in NIH3T3, GalScreen luminescence, 90 h; 5,600 compounds, 21% hits; inhibition, % at 2.09 µM;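 active means mean inhibition above about 95%, with at least 55% of replicates also reaching it, limit read from the data; inconclusive means meets just one of the two conditions; inactive means meets neither condition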;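 further: plate controls were neutral control median for no effect and positive control median for full effect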
NIH3T3 tox – NIH/3T3 (mouse) viability loss. AID 651742. shares compounds with T cruzi growth-1. NIH/3T3 viability, CellTiter-Glo ATP luminescence, 90 h. cytotoxicity (signal decrease), % at 8.35 µM. 5,600 compounds, 14% hits;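 active means mean signal decrease across replicates above about 35% based on untreated-well scatter, with enough replicates individually passing, limit read from the data; inconclusive means no rule stated though some were filed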;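 further: 0% = median of neutral control wells and 100% = median of positive control wells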
3T3 cytotox 2 – kills mouse NIH/3T3 fibroblasts; inhibition, % at 24.9 µM; 5,600 compounds, 56% hits; NIH/3T3 viability, CellTiter-Glo ATP luminescence, 90 h; AID 651744; shares compounds with T cruzi growth-1;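 active means mean loss of cell viability signal at or above a set limit, and enough replicates individually reaching it; inconclusive means meets only the mean limit or only the replicate share; inactive means meets neither condition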;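 further: 0% = median of neutral control wells and 100% = median of positive control wells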
* marks the source's active call; other numbers are inactive results; ? = inconclusive; / = no result given.

SMILES	T cruzi growth-1	C diff HTS	Pf Dd2 growth	T cruzi growth-2	T cruzi growth-3	NIH3T3 tox	3T3 cytotox 2
COc1ccccc1C#Cc1ccc([C@@H]2[C@H]3CN(C(=O)C4CCCC4)CCCCN3[C@H]2CO)cc1	95.5*	-0.9	-0.7	87.5	96.9*	85.9*	103.7*
C[C@@H]1CN([C@@H](C)CO)C(=O)Cc2cc(NC(=O)Nc3ccc4c(c3)OCO4)ccc2O[C@H]1CN(C)Cc1ccncc1	/	3.1	2.0	/	/	/	/
COc1ccc2c3c(n(C)c2c1)[C@@H](CO)N(Cc1ccccc1F)CC31CN(C(=O)C2CCCC2)C1	/	8.2	-58.0	/	/	/	/
COc1ccc(NC(=O)Nc2ccc3c(c2)CC(=O)N([C@@H](C)CO)C[C@H](C)[C@H](CN(C)CC2CC2)O3)cc1	11.2	-4.5	-77.8	/	/	/	/
Cc1ccc(-c2ccc([C@@H]3[C@@H](CO)N4CCCCN(C(=O)Nc5cccc(F)c5)C[C@@H]34)cc2)cc1	104.8*	65.0	-19.9	89.2	?	68.8*	104.8*
CCNC(=O)C[C@@H]1CC[C@@H]2[C@H](COC[C@@H](O)CN2C(=O)C2CCCC2)O1	-3.9	/	2.5	/	/	/	/
C[C@H]1CCCCO[C@@H](CN(C)C(=O)Nc2ccccc2)[C@@H](C)CN([C@@H](C)CO)C(=O)c2cc(NS(=O)(=O)c3ccc(Cl)cc3)ccc2O1	113.6*	10.3	-70.2	107.8*	38.7	-17.6	-37.2
C[C@H]1CCCCO[C@@H](CN(C)S(=O)(=O)c2ccc(Cl)cc2)[C@@H](C)CN([C@@H](C)CO)C(=O)c2cc(NS(=O)(=O)c3ccc(F)cc3)ccc2O1	102.0*	-0.8	-64.4	104.7*	110.4*	-3.6	-14.1
C[C@@H]1CN([C@@H](C)CO)S(=O)(=O)c2ccc(C#CC3CCCC3)cc2O[C@@H]1CN(C)Cc1cccnc1	102.8*	5.8	-65.0	101.0*	?	60.0*	106.1*
CCCNC(=O)N1[C@@H](C#N)[C@H](c2ccc(-c3ccccc3F)cc2)[C@@H]1CO	33.8	-4.6	-62.8	/	/	/	/
CCCN(C)C[C@@H]1OCCCC[C@H](C)Oc2ccc(NS(C)(=O)=O)cc2C(=O)N([C@@H](C)CO)C[C@H]1C	?	-4.6	-39.8	54.7	40.4	2.5	-8.9
CN1C(=O)c2cc(NC(=O)C3CC3)ccc2OC[C@@H]2O[C@H](CC(=O)NC3CCC3)CC[C@H]21	92.8	-4.3	-11.1	/	/	/	/
COc1ccc(CN(C)C[C@H]2OCCCC[C@H](C)Oc3ccc(NC(=O)C4CCCCC4)cc3C(=O)N([C@@H](C)CO)C[C@H]2C)cc1	102.4*	2.0	-48.5	?	71.3	-2.0	27.1*
COc1ccc(S(=O)(=O)N(C)C[C@H]2Oc3cc(Br)ccc3S(=O)(=O)N([C@H](C)CO)C[C@H]2C)cc1	?	4.5	-25.9	102.0*	38.1	5.0	54.2*
O=S(=O)(c1ccc(F)cc1)N1CCCCN2[C@H](CO)[C@@H](c3ccc(C#CC4CC4)cc3)[C@@H]2C1	43.5	-1.4	-9.0	/	/	/	/
COc1ccccc1C#Cc1ccc([C@H]2[C@@H](CO)N3CCCCN(C(=O)C4CCC4)C[C@H]23)cc1	92.0	-1.2	-39.6	/	/	/	/
COc1ccc(-c2cn(CC[C@@H]3CC[C@H](NC(=O)NC(C)C)[C@@H](CO)O3)nn2)cc1	8.8	1.4	26.1	/	/	/	/
C[C@H]1CN([C@@H](C)CO)C(=O)c2cccc(NC(=O)CCCCCC(=O)Nc3ccccc3N)c2O[C@H]1CN(C)Cc1ccncc1	/	2.0	22.7	/	/	/	/
COC(=O)[C@H]1[C@H](CO)[C@H]2Cn3c(ccc(-c4ccccc4)c3=O)[C@H]2N1CC1CCCCC1	28.1	31.1	-8.1	/	/	/	/
COc1ccc(NC(=O)N2[C@@H]3CNC[C@H]2C3c2ccc(-c3ccccc3C)cc2)cc1 (stereo partly specified)	/	39.1	4.1	/	/	/	/
CC(C)NC(=O)N(C)C[C@H]1OCCCC[C@H](C)Oc2ccc(NS(=O)(=O)c3cn(C)cn3)cc2C(=O)N([C@@H](C)CO)C[C@@H]1C	20.2	-3.3	-2.0	/	/	/	/
O=C(C1CC1)N1CCCCN2[C@@H](CO)[C@H](c3ccc(C#CC4CC4)cc3)[C@@H]2C1	103.2*	-3.2	23.7	83.6	42.9	24.2	51.6*
COc1ccc(NC(=O)N2CCCCN3[C@H](CO)[C@H](c4ccc(C5=CCCCC5)cc4)[C@@H]3C2)cc1	113.8*	-17.0	44.5	109.5*	86.1	-10.8	80.9*
C[C@H]1CN([C@@H](C)CO)S(=O)(=O)c2ccc(-c3ccncc3)cc2O[C@H]1CN(C)C(=O)Nc1ccc(C(F)(F)F)cc1	73.5	7.8	-6.5	/	/	/	/
O=C(C[C@@H]1CC[C@H]2[C@@H](COC[C@H](O)CN2Cc2cccc(-c3ccncc3)c2)O1)N1CCN(c2ccccc2)CC1	54.4	-4.5	-25.0	/	/	/	/
SMILES	T cruzi growth-1	C diff HTS	Pf Dd2 growth	T cruzi growth-2	T cruzi growth-3	NIH3T3 tox	3T3 cytotox 2
CCCN(C)C[C@H]1Oc2cc(C#Cc3ccccn3)ccc2S(=O)(=O)N([C@@H](C)CO)C[C@H]1C	-7.7	-0.8	-57.4	/	/	/	/
CC(C)NC(=O)Nc1ccc2c(c1)C(=O)N([C@H](C)CO)C[C@H](C)[C@H](CN(C)Cc1ccc(C(=O)Nc3ccccc3N)cc1)OCCCC[C@@H](C)O2	/	4.3	?	/	/	/	/
C[C@@H]1CN([C@H](C)CO)C(=O)c2cccc(NS(=O)(=O)c3cn(C)cn3)c2O[C@@H]1CN(C)C(=O)Nc1ccc2c(c1)OCO2	-146.3	/	17.7	/	/	/	/
COc1ccccc1NC(=O)N[C@H]1CC[C@H](CCNC(=O)Cc2ccccn2)O[C@H]1CO	/	1.0	-4.5	/	/	/	/
Cc1ccc(S(=O)(=O)Nc2ccc3c(c2)C(=O)N([C@H](C)CO)C[C@H](C)[C@H](CN(C)S(=O)(=O)c2ccc(C)cc2)OCCCC[C@H](C)O3)cc1	?	/	-33.2	104.9*	106.5*	-10.8	-11.1
COCC(=O)N1CCCCN2[C@H](CO)[C@H](c3ccc(-c4ccc(C)cc4)cc3)[C@@H]2C1	90.9	-16.3	10.1	/	/	/	/
CCc1csc(N2[C@@H](C#N)[C@@H](c3ccc(C#Cc4ccc(F)cc4)cc3)[C@@H]2CO)n1	94.0	8.4	-47.0	/	/	/	/
CN(C)C(=O)c1ccc(-c2ccc3c(c2)[C@@H]2[C@@H](CCN2C(=O)c2ccccn2)[C@@H](CO)N3)cc1	76.2	-13.0	-36.5	/	/	/	/
COc1ccc(C#Cc2ccc([C@@H]3[C@@H](CO)N4CCCCN(S(=O)(=O)c5ccccc5)C[C@H]34)cc2)cc1	66.7	11.3	-48.9	/	/	/	/
